Assay results from PubChem BioAssay (NCATS).
Inconclusive results are not listed. A call without a number means that no potency is given here. Values without a mark were called inactive. Active and inactive are the calls of the source. The call rests on the fitted dose curve; in most records, active means well fitted curve in the direction sought with a large enough effect; inconclusive means small, poorly fitted or top-dose-only effect, or another doubt; inactive means no such curve, though single readings can be large; an effect the other way counts as inactive or inconclusive.

Assays:
[1] = target: Aldehyde dehydrogenase, mitochondrial (Homo sapiens) (UniProt P05091); assay: qHTS for Inhibitors of the Aldehyde Dehydrogenase Family (ALDH2) Primary screen (AID 2061308); further: nearly all actives have a fitted effect of over 55% in size
[2] = target: Retinaldehyde dehydrogenase 3 (Homo sapiens) (UniProt P47895); assay: qHTS for Inhibitors of the Aldehyde Dehydrogenase Family (ALDH1A3) Primary screen (AID 2061315)

For `COC1CC(O[C@H]2CC[C@@]3(C)C(=CC[C@]4(O)C3[C@H](OC(C)=O)[C@@H](OC(=O)c3ccccc3)[C@]3(C)[C@@H](C(C)=O)CC[C@@]34O)C2)OC(C)C1OC1CC(OC)C(OC2CC(OC)C(OC3OC(C)C(OC4OC(CO)C(O)C(O)C4O)C(OC)C3O)C(C)O2)C(C)O1` (stereo partly drawn), the activity change, negative = inhibition [1] was 8.46% [at 11.2 µM] and the activity change, negative = inhibition [2] was 2.23% [at 11.2 µM].
With `O=S(=O)(NC1CCC(NS(=O)(=O)c2c(F)cccc2F)CC1)c1ccc2c(c1)OCCO2` (stereo not drawn) the Potency [1] was “inactive” and the Potency [2] was “inactive”.
`Fc1cc(Nc2nc(-c3ccncc3)nc3ccccc23)ccc1OCC(F)(F)F` was tested, and the Potency [1] was “inactive” and the Potency [2] was “inactive”.
`N[C@@H](Cc1ccc(O[S+](=O)([O-])c2cccc3cccnc23)cc1)C(=O)N1CCN(c2ccccc2)CC1` was tested, and the Potency [1] was “inactive” and the Potency [2] was “inactive”.
For `CC1=C(C(=O)Nc2ccon2)C2(CCCC2)N=C(Nc2nc3ccccc3o2)N1`, the Potency [1] was “inactive” and the Potency [2] was “inactive”.
For `CN(C)c1ccc(CNc2nc(-c3ccccc3C(F)(F)F)nc3ccccc23)cc1`, the Potency [1] was “inactive” and the Potency [2] was “inactive”.
`Brc1ccc(-c2csc(N3CCCCC3)n2)cc1` was tested, and the Potency [1] was “inactive” and the Potency [2] was “inactive”.
In the case of `COc1ccc(C2Nc3ccccc3C(=O)N2Cc2cccc(OC)c2OC)cc1COc1c(C)cc(NC(C)=O)cc1C` (stereo not drawn), the Potency [1] is reported as “inactive” and the Potency [2] is reported as “inactive”.
`O=C(Nc1ccc2ccccc2c1)Nc1nnc(-c2ccc(O)cc2)s1` was tested, and the Potency [1] was “inactive” and the Potency [2] was “inactive”.
`O=C1CCCC2=C1C(c1[nH]ncc1Cl)N=C(Nc1nc3cc([S+](=O)([O-])N4CCOCC4)ccc3o1)N2` (stereo not drawn) was tested, and the Potency [1] was “inactive” and the Potency [2] was “inactive”.
With `COc1cc(O)c(C(CC(=O)N2CCOCC2)c2ccc(OC)c(OC)c2)c(OC)c1` (stereo not drawn) the Potency [1] was “inactive” and the Potency [2] was “inactive”.
`Nc1nc(N)c2c(OCC3CCN(Cc4ccccc4F)CC3)cccc2n1` was tested, and the Potency [1] was “inactive” and the Potency [2] was “inactive”.
`COc1ccc(-c2nnc3n2N=C(c2cccc(OC)c2)CS3)cc1` was tested, and the Potency [1] was “inactive” and the Potency [2] was “inactive”.
In the case of `O=S(=O)(NCCCCNS(=O)(=O)c1c(F)cccc1F)c1ccc2c(c1)OCCO2`, the Potency [1] is reported as “inactive” and the Potency [2] is reported as “inactive”.
With `Cc1ccc(NS(=O)(=O)c2cc3c(cc2Cl)NC(=O)CO3)cc1Cl` the Potency [1] was “inactive” and the Potency [2] was “inactive”.
In the case of `O=C(Nc1ncc(Cc2ccc(C(F)(F)F)cc2)s1)c1ccco1`, the Potency [1] is reported as “inactive” and the Potency [2] is reported as “inactive”.
For `Cc1cc(C(C#N)c2ccc(Cl)cc2)c(Cl)cc1NC(=O)c1cc(I)cc(I)c1O` (stereo not drawn), the Potency [1] was “inactive” and the Potency [2] was “inactive”.
In the case of `O=C(O)c1ccc(-c2ccc3ncnc(NCC4CCCO4)c3c2)o1` (stereo not drawn), the Potency [1] is reported as “inactive” and the Potency [2] is reported as “inactive”.
With `Cc1nc(Nc2ccccc2)c2nc(-c3ccccc3)n(CCCN3CCCCC3C)c2n1` (stereo not drawn) the Potency [1] was “inactive” and the Potency [2] was “inactive”.
With `O=C(Nc1ccc(-c2ccccc2)cc1)Nc1nnc(-c2ccncc2)s1` the Potency [1] was “inactive” and the Potency [2] was “inactive”.
With `Cc1cc(S(=O)(=O)Nc2cnccc2C(=O)Nc2nc(-c3ccccc3)cs2)c(C)o1` the Potency [1] was “inactive” and the Potency [2] was “inactive”.
`Cc1ccc(S(=O)(=O)Nc2cc(C)ccc2C(=O)Nc2nc(-c3ccccc3)cs2)cc1` was tested, and the Potency [1] was “inactive” and the Potency [2] was “inactive”.
For `c1csc(CNc2ncnc3ccc(-c4ccc5c(c4)OCO5)cc23)c1`, the Potency [1] was “inactive” and the Potency [2] was “inactive”.
`O=C(OCC#CCSc1nnc(-c2cccc3ccccc23)o1)c1ccccc1F` was tested, and the Potency [1] was “inactive” and the Potency [2] was “inactive”.
With `CC1=C(C(=O)Nc2nc3ccccc3s2)C(c2nn(C)cc2Cl)N=C(Nc2nc3ccccc3o2)N1` (stereo not drawn) the Potency [1] was “inactive” and the Potency [2] was “inactive”.
`CC(=O)Nc1ccc(S(=O)(=O)Nc2cccc3cccnc23)cc1` was tested, and the Potency [1] was “inactive” and the Potency [2] was “inactive”.
For `CC(=O)O[C@@](C)(C(=O)/C=C/C(C)(C)O)[C@H]1[C@H](O)C[C@@]2(C)[C@@H]3CC=C4[C@@H](C=C(O)C(=O)C4(C)C)[C@]3(C)C(=O)C[C@]12C`, the Potency [1] was “inactive” and the Potency [2] was “inactive”.
In the case of `O=C1CCCC2=C1C(c1ncccc1Br)N=C(Nc1nc3ccccc3o1)N2` (stereo not drawn), the Potency [1] is reported as “inactive” and the Potency [2] is reported as “inactive”.
In the case of `Cc1ccc(S(=O)(=O)Nc2cnccc2C(=O)Nc2nc(-c3ccc(Oc4ccccc4)cc3)cs2)cc1`, the Potency [1] is reported as “inactive” and the Potency [2] is reported as “inactive”.
`COc1ccc(NC(=O)CSc2nnc(-c3cccc(S(=O)(=O)N4CCCC4)c3)n2-c2ccccc2)cc1` was tested, and the Potency [1] was “inactive” and the Potency [2] was “inactive”.
For `Cc1sc(NC(=O)Cc2ccc3c(c2)OCO3)nc1-c1ccc2c(c1)CCN2C(=O)c1ccccc1C(F)(F)F`, the Potency [1] was “inactive” and the Potency [2] was “inactive”.
With `CN1[C@@H]2CC[C@H]1CC(OC(=O)C(CO)c1ccccc1)C2` (stereo partly drawn) the Potency [1] was “inactive” and the Potency [2] was “inactive”.
In the case of `C=C[C@H](/C=C\c1ccc(O)cc1)c1ccc(O)cc1`, the Potency [1] is reported as “inactive” and the Potency [2] is reported as “inactive”.
With `CN(C)c1cnc2c(O)cccc2c1` the Potency [1] was “inactive” and the Potency [2] was “inactive”.
